This note sets out measurements from PubChem BioAssay (Tox21).

Records with an inconclusive call do not appear. Where a call stands in place of a potency, no number is given. Activity calls are given as the source filed them. Calls come from the whole dose curve; as a rule, active = well fitted cell-killing curve with a large enough effect in the repeat runs; inconclusive = weak or mixed curves, or effect the other way; inactive = flat fitted curve, though single readings scatter.
Potency is the fitted concentration of half-maximal effect.

This assay in a line: cAMP Responsive Elements (CRE) small molecule antagonists, cell-based qHTS assay: qHTS cell viability counter screen (AID 2060913). Note: nearly all actives have a fitted effect of over 40% in size. The settings on record: CRE-bla HEK293T viability, CellTiter-Glo luminescence, 5 h; series mostly up to 92.4 µM. The source says:
U.S. Tox21 Program National Center for Advancing Translational Sciences [NCATS] Division of Preclinical Innovation [DPI] U.S. Environmental Protection Agency [EPA] National Institutes of Environmental Health Sciences [NIEHS] National Toxicology Program [NTP] U.S. Food and Drug Administration [FDA] Tox21 Assay Overview: CREB (cyclic-AMP Responsive Element Binding Protein) is a cellular transcription factor. It binds to certain DNA sequences called cAMP Responsive Elements (CRE) and regulates the transcription of the genes. […] This cell line can be used to find agonists/antagonists of the cyclic AMP signaling pathway. The activation of the report gene under culture conditions can be detected by fluorescence intensity. This cell line has been used to screen the Tox21 10K compound library to identify agonists that induce oxidative stress. The cytotoxicity of the Tox21 compound library against the CRE-bla cell line was tested in parallel by measuring the cell viability using CellTiter-Glo assay (Promega, Madison, WI) in the same wells.
Tox21 Assay Protocol Summary: CRE-bla Hek 293T cells were suspended in assay medium (DMEM containing 10% dialyzed FBS, 0.1 mM NEAA, 1 mM sodium pyruvate and 25 mM HEPES) and dispensed at 2,000 cells/4 uL /well into 1536-well black wall/clear bottom plates using a Multidrop Combi (ThermoFisher Scientific, Waltham, MA) dispenser. After the assay plates were incubated at 37 C/5% CO2 for 18 hrs, 23 nL of compounds dissolved in DMSO, positive controls or DMSO only was transferred to the assay plate by a pintool workstation (Kalypsys, San Diego, CA), followed by addition of 1 uL of 1.25uM NKH477 (0.25 uM as final concentration) in assay medium using a Flying Reagent Dispenser (Aurora Discovery, San Diego, CA). The plates were incubated at 37 C and 5% CO2 for 3 hrs. Then 1 uL of LiveBLAzer B/G FRET substrate (Invitrogen, Carlsbad, CA) was added to each well using Bioraptr Flying Reagent Dispenser (FRD, Aurora Discovery, San Diego, CA). The plates were incubated at room temperature for 2 h, then fluorescence intensities were measured using an Envision plate reader (PerkinElmer, Shelton, CT) at Excitation 405nm, Emission 460nm and 530nm. The % activity was determined from the ratio of 460nm/530nm. For cell viability readout that measures cytotoxicity, 4 uL /well of CellTiter-Glo reagent was added into the assay plates using Bioraptr FRD. After 30 min incubation at room temperature, the luminescence intensity in the assay plates was measured using a ViewLux (PerkinElmer, Shelton, CT) plate reader.
Background: Quantitative high-throughput screening tests each substance at several concentrations.
On to `CCCCCCCCCCCCCCN(C)C`, for which the viability change, negative = cytotoxic was 8.85% [at 18.9 µM] (inactive).
`NCCNCCO`: the Potency result was “inactive”.
The same measure, in the same setting: to `CCCCOC(=O)CC#N` belongs “inactive”; to `Cc1cccc(C)c1NC(=O)CN1CCN(CCCC(c2ccc(F)cc2)c2ccc(F)cc2)CC1`, “inactive”.
For `CCn1cc(C(=O)O)c(=O)c2cc(F)c(N3CCNCC3)nc21`, the Potency entry is “inactive”.
Take `CC(C)Cn1cnc2c(N)nc3ccccc3c21`: the viability change, negative = cytotoxic was -1.2% [at 18.9 µM] (inactive).
`CN[C@@H]1[C@H](O)[C@H](NC)[C@H]2O[C@@]3(O)C(=O)C[C@@H](C)O[C@H]3O[C@@H]2[C@H]1O`: the Potency result is “inactive”.
Regarding `CC(=O)Oc1cc(C(C)C)c(OCCN(C)C)cc1C`, the Potency entry was “inactive”.
The same measure, in the same setting: to `Cc1ccc(C)c(OCCCC(C)(C)C(=O)O)c1` belongs “inactive”; to `C[Si](C)(C)O[Si](C)(C)O[Si](C)(C)C`, “inactive”; to `NC(=O)NO`, “inactive”.
Same read-out and setting: next, `COC(=O)c1ccccc1O`: “inactive”; `Cc1ccc(C(C)C)cc2c(C)ccc1-2`: “inactive”; `CN(C)C(=O)Oc1cccc([N+](C)(C)C)c1`: “inactive”.
On to `COC(=O)C1=C(C)NC(C)=C(C(=O)OC(C)(C)CN(C)CCC(c2ccccc2)c2ccccc2)C1c1cccc([N+](=O)[O-])c1` (stereo not given), for which the Potency entry was “inactive”.
Same read-out and setting: next, `CC(C)Cc1ccccc1`: “inactive”; `COc1c2occc2c(OC)c2c(=O)cc(C)oc12`: “inactive”; `CCCCCCOC(=O)NC(=N)c1ccc(NCc2nc3cc(C(=O)N(CCC(=O)OCC)c4ccccn4)ccc3n2C)cc1`: 26.6 µM (active).
With `C#C[C@]1(O)CC[C@H]2[C@@H]3[C@H](C)CC4=C(CCC(=O)C4)[C@H]3CC[C@@]21C`, the Potency entry is “inactive”.
The same measure, in the same setting: to `COc1cc(OC)nc(NC(=O)NS(=O)(=O)Nc2ccccc2C(=O)N(C)C)n1` belongs “inactive”; to `C/C(=C(\CCO)SS/C(CCO)=C(\C)N(C=O)Cc1cnc(C)nc1N)N(C=O)Cc1cnc(C)nc1N`, “inactive”; to `CCN(CC)S(=O)(=O)c1ccc(C(=O)O)cc1`, “inactive”.
On the same count and under the same terms, next, `CC(=O)N[C@@H](CS)C(=O)O`: “inactive”; `O=C(O)c1cc(N=Nc2ccc(S(=O)(=O)Nc3ccccn3)cc2)ccc1O`: “inactive”; `O=S(=O)(Cl)c1c(Cl)cccc1Cl`: “inactive”.
On the same count and under the same terms, next, `CCC(=O)/C=C/C1C(C)=CCCC1(C)C` (stereo not given): “inactive”; `CC/C=C\C/C=C\C/C=C\CCCCCCCC(=O)O`: “inactive”.
In the case of `c1ccc(Cc2ccccc2)cc1`, the Potency result is “inactive”.
Turning to `CCOC(=O)C(C)O` (stereo not given), the Potency entry was “inactive”.
In the case of `Cc1ccccc1C(=O)Nc1ccc(C(=O)N2CCCC(O)c3cc(Cl)ccc32)c(C)c1` (stereo not given), the Potency entry was “inactive”.
In the case of `CC1(C)C(=O)N(Br)C(=O)N1Cl`, the Potency entry is “inactive”.
Consider `CCCCCCCCCCCCCCCCCO`, for which the viability change, negative = cytotoxic was 0.838% [at 18.9 µM] (inactive).
With `CCc1c(C)[nH]c2c1C(=O)C(CN1CCOCC1)CC2` (stereo not given), the Potency entry is “inactive”.
Regarding `CO[Si](OC)(OC)OC`, the Potency entry was “inactive”.
Consider `CC(C)=CCC/C(C)=C/CC/C(C)=C/C(=O)OCC(=O)[C@@]1(O)CC[C@H]2[C@@H]3CCC4=CC(=O)C=C[C@]4(C)[C@H]3[C@@H](O)C[C@@]21C`, for which the Potency entry is “inactive”.
Turning to `Nc1nc2ccc([N+](=O)[O-])cc2s1`, the Potency result was “inactive”.
For `O=C(c1ccccc1)c1ccc2n1CCC2C(=O)O` (stereo not given), the Potency result was “inactive”.
On the same count and under the same terms, to `O=C(Nc1ccc(C(=O)O)c(O)c1)c1ccccc1` belongs “inactive”; to `c1ccc(CCNc2nc(-c3ccccc3)cs2)cc1`, “inactive”; to `Brc1cc(Br)c(Oc2cc(Br)c(Br)cc2Br)cc1Br`, “inactive”.
